# Experimental data published in PubChem BioAssay (Tox21).
# Several values for one entry are separate records, joined by “and”; a condition that tells them apart may be missing. Identical values can stand only once. Inconclusive results are not listed. A call without a number means that no potency is given here. A number with no mark means an inactive call. Activity calls are given as the source filed them. Calls come from the whole dose curve; as a rule, active = well fitted curve in the direction sought with a large enough effect in the repeat runs; inconclusive = weak or mixed curves; inactive = no such curve, though single readings can be large; an effect the other way counts as inactive or inconclusive.
# How the values were obtained:
# [1] = target: Cytochrome P450 2C19 (Homo sapiens) (UniProt P33261); assay: Cytochrome P450 Family 2 Subfamily C Member 19 (CYP2C19) small molecule antagonists: luciferase reporter qHTS assay (AID 1671197); settings: P450-Glo CYP2C19 enzyme, luciferin luminescence, 1 h; series mostly up to 52.9 µM; note: nearly all actives have a fitted effect of over 65% in size
# How it was run: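 Light output is proportional to CYP2C19 activity: proluciferin substrate is converted to luciferin, then detected by a luciferin detection reagent that also stops the 1 h, 37C NADPH-driven reaction. Ketoconazole serves as positive control.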
# [2] = target: Cytochrome P450 2C9 (Homo sapiens) (UniProt P11712); assay: Cytochrome P450 Family 2 Subfamily C Member 9 (CYP2C9) small molecule antagonists: luciferase reporter qHTS assay (AID 1671198); settings: P450-Glo CYP2C9 enzyme assay, luciferin luminescence; series mostly up to 115 µM; note: nearly all actives have a fitted effect of over 50% in size
# How it was run: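 P450-Glo proluciferin substrate with CYP2C9 enzyme; 10 min RT preincubation, then NADPH regeneration 1 h at 37C; luciferin detection reagent 20 min RT, luminescence in relative luminescence units.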
# [3] = target: Cytochrome P450 1A2 (Homo sapiens) (UniProt P05177); assay: Cytochrome P450 Family 1 Subfamily A Member 2 (CYP1A2) small molecule antagonists: luciferase reporter qHTS assay (AID 1671199); settings: P450-Glo CYP1A2 enzyme, luciferin luminescence, 1 h; series mostly up to 53 µM; note: nearly all actives have a fitted effect of over 50% in size
# How it was run: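 Inhibition of CYP1A2 conversion of proluciferin to luciferin, detected by luminescence. Reaction run 1 h at room temperature with NADPH regeneration after brief compound preincubation.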
# [4] = target: Voltage-gated inwardly rectifying potassium channel KCNH2 (Homo sapiens) (UniProt Q12809); assay: Human Ether-a-go-go-Related Gene (hERG) channel small molecule antagonists: fluorescence cell-based qHTS assay (AID 1671200); settings: hERG-U2OS cells, FluxOR thallium flux fluorescence; series mostly up to 76.8 µM; note: nearly all actives have a fitted effect of over 50% in size;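 for activity change, negative = inhibition: hERG-expressing U2OS cells given a thallium stimulus after FluxOR II dye loading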
# How it was run: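 First, 1000 cells per well are seeded and cultured overnight at 37 C. Next, FluxOR II dye is loaded for 1 h at room temperature, protected from light. After 10 more minutes, stimulus is added and fluorescence is read.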
# [5] = target: Cytochrome P450 3A4 (Homo sapiens) (UniProt P08684); assay: Cytochrome P450 Family 3 Subfamily A Member 4 (CYP3A4) small molecule antagonists: luciferase reporter qHTS assay (AID 1671201); settings: P450-Glo CYP3A4 enzyme, luciferin luminescence, 1 h; series mostly up to 115 µM; note: nearly all actives have a fitted effect of over 50% in size
# How it was run: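 Enzyme and proluciferin substrate are mixed with test chemicals for 10 min, then NADPH regeneration system drives turnover for 1 h at room temperature. A detection reagent halts the reaction; luminescence after 20 min gives relative activity.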
# Potency is the fitted concentration of half-maximal effect.
# Sequence of Cytochrome P450 1A2 (Homo sapiens) (P05177 whole entry, looked up): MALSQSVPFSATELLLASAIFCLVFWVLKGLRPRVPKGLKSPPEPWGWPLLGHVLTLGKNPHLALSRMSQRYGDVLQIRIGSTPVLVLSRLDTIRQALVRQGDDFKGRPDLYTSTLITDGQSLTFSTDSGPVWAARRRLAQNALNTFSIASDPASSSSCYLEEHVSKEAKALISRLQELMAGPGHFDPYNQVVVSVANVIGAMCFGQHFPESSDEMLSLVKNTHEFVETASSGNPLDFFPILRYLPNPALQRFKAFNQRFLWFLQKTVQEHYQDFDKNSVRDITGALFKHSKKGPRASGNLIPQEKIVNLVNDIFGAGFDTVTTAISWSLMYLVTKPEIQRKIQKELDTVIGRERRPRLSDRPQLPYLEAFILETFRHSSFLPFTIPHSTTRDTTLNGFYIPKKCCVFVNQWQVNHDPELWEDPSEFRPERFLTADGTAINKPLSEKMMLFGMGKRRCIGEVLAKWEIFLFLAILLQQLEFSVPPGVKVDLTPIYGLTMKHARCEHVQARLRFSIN
# Sequence of Cytochrome P450 2C9 (Homo sapiens) (P11712 whole entry, looked up): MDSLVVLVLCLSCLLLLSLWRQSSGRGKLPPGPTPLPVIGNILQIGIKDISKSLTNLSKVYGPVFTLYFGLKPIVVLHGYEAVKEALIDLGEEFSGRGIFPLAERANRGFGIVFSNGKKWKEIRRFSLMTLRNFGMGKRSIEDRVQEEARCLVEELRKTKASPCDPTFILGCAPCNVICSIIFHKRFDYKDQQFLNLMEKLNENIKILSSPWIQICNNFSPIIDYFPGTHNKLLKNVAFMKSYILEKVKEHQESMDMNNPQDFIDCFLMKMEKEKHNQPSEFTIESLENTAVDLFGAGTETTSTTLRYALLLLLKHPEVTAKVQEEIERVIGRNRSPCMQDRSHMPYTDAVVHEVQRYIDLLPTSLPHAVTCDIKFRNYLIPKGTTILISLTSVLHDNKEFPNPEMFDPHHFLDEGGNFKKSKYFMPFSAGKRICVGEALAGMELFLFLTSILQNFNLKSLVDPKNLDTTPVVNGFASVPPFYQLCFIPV
# Sequence of Voltage-gated inwardly rectifying potassium channel KCNH2 (Homo sapiens) (Q12809 whole entry, looked up): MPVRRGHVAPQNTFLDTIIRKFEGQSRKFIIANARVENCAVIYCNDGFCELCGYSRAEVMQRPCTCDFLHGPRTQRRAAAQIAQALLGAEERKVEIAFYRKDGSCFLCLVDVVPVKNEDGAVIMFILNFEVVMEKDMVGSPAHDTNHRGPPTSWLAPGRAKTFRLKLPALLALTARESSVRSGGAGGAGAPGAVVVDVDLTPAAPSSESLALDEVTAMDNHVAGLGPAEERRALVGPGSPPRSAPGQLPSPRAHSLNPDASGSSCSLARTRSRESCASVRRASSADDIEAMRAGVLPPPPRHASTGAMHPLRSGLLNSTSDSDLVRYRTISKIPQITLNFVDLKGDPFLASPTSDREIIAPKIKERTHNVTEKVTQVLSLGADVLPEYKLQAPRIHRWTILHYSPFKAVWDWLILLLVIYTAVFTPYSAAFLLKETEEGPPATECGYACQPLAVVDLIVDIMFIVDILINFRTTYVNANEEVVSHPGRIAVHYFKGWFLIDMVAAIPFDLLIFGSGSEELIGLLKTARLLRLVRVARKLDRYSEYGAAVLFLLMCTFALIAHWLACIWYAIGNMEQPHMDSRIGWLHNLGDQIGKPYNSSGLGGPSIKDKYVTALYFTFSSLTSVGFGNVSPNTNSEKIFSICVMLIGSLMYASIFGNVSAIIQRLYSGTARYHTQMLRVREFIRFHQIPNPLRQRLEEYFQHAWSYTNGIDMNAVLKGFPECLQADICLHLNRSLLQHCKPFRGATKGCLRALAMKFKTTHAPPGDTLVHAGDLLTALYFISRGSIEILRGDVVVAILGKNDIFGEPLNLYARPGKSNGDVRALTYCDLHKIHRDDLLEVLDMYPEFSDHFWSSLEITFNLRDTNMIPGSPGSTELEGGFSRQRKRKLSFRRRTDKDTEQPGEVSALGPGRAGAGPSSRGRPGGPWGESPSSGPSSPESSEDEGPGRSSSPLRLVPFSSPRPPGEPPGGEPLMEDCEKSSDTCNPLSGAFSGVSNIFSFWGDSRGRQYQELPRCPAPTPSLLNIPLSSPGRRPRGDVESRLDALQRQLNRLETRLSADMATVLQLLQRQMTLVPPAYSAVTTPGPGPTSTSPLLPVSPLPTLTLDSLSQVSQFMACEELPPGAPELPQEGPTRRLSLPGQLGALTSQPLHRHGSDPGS
# Sequence of Cytochrome P450 3A4 (Homo sapiens) (P08684 whole entry, looked up): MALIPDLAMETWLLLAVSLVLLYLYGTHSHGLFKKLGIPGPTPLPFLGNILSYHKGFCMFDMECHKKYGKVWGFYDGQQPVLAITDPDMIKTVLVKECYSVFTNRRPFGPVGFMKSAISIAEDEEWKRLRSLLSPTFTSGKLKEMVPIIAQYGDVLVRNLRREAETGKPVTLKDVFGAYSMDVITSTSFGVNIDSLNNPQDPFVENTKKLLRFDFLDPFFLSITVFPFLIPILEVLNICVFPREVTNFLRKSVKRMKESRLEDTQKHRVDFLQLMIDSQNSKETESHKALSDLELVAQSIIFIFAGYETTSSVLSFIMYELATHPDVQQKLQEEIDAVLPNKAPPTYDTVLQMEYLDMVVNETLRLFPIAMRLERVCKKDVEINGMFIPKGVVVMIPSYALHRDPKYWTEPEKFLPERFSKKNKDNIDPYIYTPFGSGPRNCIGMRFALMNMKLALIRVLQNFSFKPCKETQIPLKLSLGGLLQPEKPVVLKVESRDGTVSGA
# Sequence of Cytochrome P450 2C19 (Homo sapiens) (P33261 whole entry, looked up): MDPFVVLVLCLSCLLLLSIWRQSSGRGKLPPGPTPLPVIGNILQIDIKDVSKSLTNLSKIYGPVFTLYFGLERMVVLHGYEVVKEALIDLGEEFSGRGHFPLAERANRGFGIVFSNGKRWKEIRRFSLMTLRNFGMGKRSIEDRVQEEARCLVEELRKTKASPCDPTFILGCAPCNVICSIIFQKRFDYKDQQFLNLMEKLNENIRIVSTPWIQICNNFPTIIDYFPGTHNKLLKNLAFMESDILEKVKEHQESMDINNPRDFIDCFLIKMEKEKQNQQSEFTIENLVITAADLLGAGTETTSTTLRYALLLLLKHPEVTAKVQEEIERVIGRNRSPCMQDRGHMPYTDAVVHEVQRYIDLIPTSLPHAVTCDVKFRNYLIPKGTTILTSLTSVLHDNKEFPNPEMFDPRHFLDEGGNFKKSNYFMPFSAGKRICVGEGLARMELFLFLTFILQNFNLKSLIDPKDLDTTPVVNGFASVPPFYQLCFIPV
Compound,Potency [1],Potency [2],Potency [3],Potency [4],Potency [5],"activity change, negative = inhibition [4]"
CC(=O)OCC(=O)NCCCOc1cccc(CN2CCCCC2)c1,inactive,inactive,inactive,inactive,inactive,–
O=c1[nH]c2ccc(Cl)cc2o1,79.6 µM (active),inactive,10 µM (active),inactive,inactive,–
NCCNCCO,inactive,inactive,inactive,inactive,inactive,–
CNC(=O)c1cnn(-c2nc(N)c3ncn([C@@H]4O[C@H](CO)[C@@H](O)[C@H]4O)c3n2)c1,inactive,inactive,inactive,inactive,inactive,–
c1cc(N(CC2CO2)CC2CO2)ccc1Cc1ccc(N(CC2CO2)CC2CO2)cc1 (stereo not given),63.3 µM (active),17.8 µM (active),inactive,inactive,12.6 µM (active),–
CC(=O)c1ccc([N+](=O)[O-])cc1,63.4 µM (active),inactive,40 µM (active),inactive,inactive,–
C/C=C/C=C/C=O,inactive,inactive,inactive,inactive,inactive,–
COc1cc(C(=O)NCCCCCC(=O)O)cc(OC)c1OC,inactive,inactive,inactive,inactive,inactive,–
Cc1cccc(O)c1N,40.3 µM (active),32 µM (active),10.1 µM (active),inactive,36 µM (active),–
C=C1C[C@@]23CC[C@H]4[C@@](C)(CCC[C@@]4(C)C(=O)O[C@@H]4O[C@H](CO)[C@@H](O)[C@H](O)[C@H]4O)[C@@H]2CC[C@]1(O[C@@H]1O[C@H](CO)[C@@H](O)[C@H](O[C@@H]2O[C@H](CO)[C@@H](O)[C@H](O)[C@H]2O)[C@H]1O[C@@H]1O[C@H](CO)[C@@H](O)[C@H](O)[C@H]1O)C3,inactive,inactive,inactive,inactive,inactive,–
O=C(O)c1ccc(OCCCOc2ccc(C(=O)O)cc2)cc1,inactive,inactive,inactive,inactive,inactive,–
C/C=C\C/C=C/CCCCCCCCOC(C)=O,15.9 µM (active),12.6 µM (active),31.7 µM (active),–,15.9 µM (active),–
c1ccc2c(c1)CCc1ccccc1N2,8 µM (active) and 8.71 µM (active),40.1 µM (active) and 13.8 µM (active),7.13 µM (active) and 5.49 µM (active),inactive,inactive,–
CCOc1cccc(-n2cc(C(=O)N3CCN(c4cc(C(=O)O)c5ccccc5c4)CC3)nc2-c2ccc(C)cc2)c1,53.8 µM (active),67.7 µM (active),inactive,–,inactive,–
COc1ccccc1NC(=O)c1cc2ccccc2cc1O,11.2 µM (active),22.4 µM (active),1.78 µM (active),inactive,28.3 µM (active),–
COC(=O)c1nc(Cl)c(Cl)nc1N,inactive,inactive,4.36 µM (active),inactive,inactive,–
Cc1cc(C)cc(N)c1,7.19 µM (active),11.4 µM (active),36 µM (active),inactive,3.21 µM (active),–
CCOC(=O)c1ccc(OCCN2C[C@H](O)[C@@H](O)[C@H](O)[C@H]2CO)cc1,inactive,inactive,–,inactive,inactive,–
C[C@@H]1CN(CCCn2c3ccccc3c3ccccc32)C[C@H](C)N1,inactive,inactive,–,6.01 µM (active),–,–
Cc1cc(=O)c2c(O)c3c(O)cc(=O)c4c3c3c(cc(O)c1c23)C(C)(C)C=4O,inactive,–,inactive,–,–,-4.56% [at 15.8 µM]
Cc1ccco1,inactive,inactive,–,inactive,inactive,–
CCCCCCC(C)(C)C(=O)O,71 µM (active),31.7 µM (active),–,inactive,inactive,–
Cc1cscn1,inactive,inactive,–,inactive,inactive,–
Cc1cccc(N(C)C(=S)Oc2ccc3c(c2)CCC3)c1,1.74 µM (active),–,10.2 µM (active),inactive,inactive,–
CC(=O)Oc1ccc([N+](=O)[O-])cc1CCl,inactive,–,inactive,inactive,inactive,–
COC(=O)CS,inactive,inactive,–,inactive,inactive,–
C(=C\c1ccccc1)/c1ccccc1,44.4 µM (active),–,4.99 µM (active),inactive,–,–
Brc1cc2ccccc2c2ccccc12,40.2 µM (active),–,0.32 µM (active),inactive,–,–
CCC1CO1 (stereo not given),inactive,inactive,–,inactive,inactive,–
O=C(OCC(O)CO)c1ccccc1Nc1ccnc2cc(Cl)ccc12 (stereo not given),8.71 µM (active),15.5 µM (active),–,inactive,–,–
